# Bioassay records: PubChem, National Center for Advancing Translational Sciences (NCATS)
# DRD3 antagonist – blocks the human D3 dopamine receptor; D3R cells, DiscoveRx beta-arrestin luminescence, antagonist mode; active compounds read low; max response, negative = inhibition, %; AID 652054; P35462; actives 2.5% (n = 360,000); in the data active = max response below about -50%; inconclusive = no clear call, values can overlap the other calls; note: % is set by controls: 0 for no effect and ±100 for the full control effect
# Target sequence (P35462 whole entry, looked up): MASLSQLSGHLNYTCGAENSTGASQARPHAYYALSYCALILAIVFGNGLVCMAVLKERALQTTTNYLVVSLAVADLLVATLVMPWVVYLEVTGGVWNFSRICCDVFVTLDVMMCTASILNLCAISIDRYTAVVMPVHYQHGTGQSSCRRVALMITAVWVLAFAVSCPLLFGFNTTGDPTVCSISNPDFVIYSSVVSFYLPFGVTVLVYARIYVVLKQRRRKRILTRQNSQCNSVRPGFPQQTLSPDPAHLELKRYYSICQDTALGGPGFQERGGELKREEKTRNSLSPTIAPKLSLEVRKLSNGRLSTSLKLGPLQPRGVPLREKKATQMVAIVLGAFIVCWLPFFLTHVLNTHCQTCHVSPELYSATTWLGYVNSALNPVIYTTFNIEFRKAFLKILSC
#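 Cells expressing the human receptor were seeded at 1500 cells/well, incubated overnight at 37 degrees C in 5% CO2, then exposed to library compounds with dopamine controls for 90 minutes at 37 degrees C before luminescent detection.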
# D1 agonist – human D1 receptor agonism; HEK293 T-REx D1 cells, calcium flux, agonist mode; actives 1% (n = 360,000); P21728; AID 504660; activation, % at 2 µM; in the data active = activation above about 30%; note: 0% is about no effect
#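 Inducible HEK293 T-REx D1 cells, force-coupled to calcium signalling, were plated at 4000 cells/well with tetracycline and held overnight at 30 C. After no-wash calcium dye loading, compound-evoked calcium rise over 180 s flagged agonists.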
# D1 antag – antagonists of human D1 dopamine receptor; HEK293 TREx D1 cells, calcium flux, dopamine EC80; active compounds read low; activity change, negative = inhibition, % at 10 µM; actives 3.2% (n = 360,000); AID 504652; in the data active = activity change below about -30%; note: % is set by controls: 0 for no effect and ±100 for the full control effect
#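 Allosteric or orthosteric antagonism assessed as attenuation of the calcium response to EC80 dopamine, added 180 s after compound, in induced HEK293 Trex D1 cells loaded with no-wash calcium dye.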
# DRD3 agonist – agonists of human D3 dopamine receptor; P35462; D3R DiscoveRx beta-arrestin cells, luminescence, 90 min; max activation, %; actives 0.58% (n = 410,000); in the data active = max activation above about 30%; note: 0% is about no effect
#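 Cells at 1500/well, incubated overnight, then treated with pinned compounds (dopamine as control) for 90 min at 37 degrees C. DiscoveRx reagent added for 30 - 60 minutes at room temperature; luminescence read.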
# D1 PAM – potentiators of human D1 dopamine receptor | P21728 | HEK293 TREx D1 cells, calcium flux, dopamine EC20 potentiation | potentiation, % at 10 µM | actives 0.036% (n = 360,000) | AID 504651; in the data active = potentiation above about 30%; note: 0% is about no effect
# Active calls of the source: *; ? = inconclusive; . = no result given; ! = repeats disagree. The list is not random: actives were taken first. Their share in the collection is about 6%.
SMILES,DRD3 antagonist,D1 agonist,D1 antag,DRD3 agonist,D1 PAM
ClC1=C(Cl)[C@]2(Cl)[C@@H]3[C@@H]4C[C@@H]([C@H]5O[C@@H]45)[C@@H]3[C@@]1(Cl)C2(Cl)Cl,.,.,.,-6.3,.
CN1CCN(c2nc(N)cc(=O)[nH]2)CC1,3.0,2.0,-57.8*,0.1,0.9
CC(C)=CCN1CC[C@@]2(C)c3cc(O)ccc3CC1C2C (stereo partly drawn),?,.,.,-77.7,.
CC(=O)Oc1ccc2c3c1O[C@H]1[C@@H](OC(C)=O)C=C[C@H]4[C@@H](C2)N(C)CC[C@@]341,.,.,.,3.3,.
CCOC(=O)c1ccc(NC(=O)c2c(O)[nH]c(=O)[nH]c2=O)cc1,-18.9,240.8*,-7.7,1.2,-5.0
Cc1cc(OCC(=O)N2CCN(CCc3ccncc3)CC2)cc(C)c1Cl,.,3.9,-2.3,-16.1,0.9
CCOC(C(=O)OCC(O)CN(CC)CC)(c1ccccc1)c1ccccc1 (stereo not drawn),-59.7*,8.6,-1.3,-4.7,-5.7
c1ccc(C2(N3CCCC3)CCCCC2)cc1,.,.,.,-22.4,.
c1ccc2c(CCNC3CCCCC3)c[nH]c2c1,-22.4,24.7,-21.8,-4.4,-8.1
CCCCCCC(C)(C)c1ccc([C@@H]2C[C@H](O)CC[C@H]2CCCO)c(O)c1,102.2,9.5,26.5,69.7*,-3.5
Cn1c(O)c(/C=C/C=Nc2ccccc2)c(=O)n(C)c1=O,4.0,23.0,7.0,2.7,7.2
CN1CC(C(=O)c2cccc(C(F)(F)F)c2)C(c2ccc(Cl)cc2)C1 (stereo not drawn),-22.9,30.8*,-6.4,-11.2,-9.9
CN1[C@H]2CC[C@@H]1[C@@H](C(=O)O)[C@@H](OC(=O)c1ccccc1)C2,.,.,.,-11.0,.
Cc1ccccc1-n1c(/C=C/c2ccc(N(C)C)cc2)nc2ccccc2c1=O,.,196.7*,10.2,1.6,60.2*
O=C(NC[P+](=O)O)OCc1ccccc1,10.5,2.6,18.9,5.0,-3.7
Cc1ccc2c(c1)[C@@H]1CN(C)CC[C@@H]1N2C(=O)Nc1cccc(C(F)(F)F)c1,-13.5,19.7,-51.6*,-34.1,-27.1
C[C@@H](Cc1ccccc1)N(C)C,.,.,.,-4.1,.
COc1cc2c(cc1OC)-c1c(OC)c(OC)cc3c1[C@H](C2)N(C)CC3,-58.8*,.,.,-40.9,.
O=C1CC(c2ccccc2Br)c2c(c3ccccc3oc2=O)O1 (stereo not drawn),.,3.8,-17.1,0.9,1.1
Cc1ccccc1CN1CCCN(Cc2ccc(Cl)cc2)S1(=O)=O,?,4.7,-4.4,-0.8,3.0
FC(F)OC(F)(F)C(F)Cl (stereo not drawn),.,.,.,10.9,.
COc1ccc(OC)c(-n2c(O)c(/C=C3\C=Nc4ccccc43)c(=O)[nH]c2=O)c1,-2.4,2.0,7.8,6.3,0.7
COc1cccc(CN2CCNCC2)c1,?,1.5,5.6,-11.6,-2.6
CCCN(CCC)C(=O)Cc1c(-c2ccc(Cl)cc2)nc2ccc(Cl)cn12,.,.,.,6.9,.
CC[C@@H](CO)NC(=O)[C@@H]1C=C2c3cccc4[nH]cc(c34)C[C@H]2N(C)C1,-17.3,.,.,33.0*,.
SMILES,DRD3 antagonist,D1 agonist,D1 antag,DRD3 agonist,D1 PAM
CCCCn1c(O)c(C(CC)=NCc2ccc3c(c2)OCO3)c(=O)[nH]c1=O,10.9,1.0,-33.9*,2.6,-0.9
CCN(CCCl)c1cc(CN(C)C)cc(NC(=O)c2ccc(C(=O)Nc3cc(CN(C)C)cc(N(CC)CCCl)c3)cc2)c1,-84.2*,.,.,-11.8,.
Cc1nc2cc(OC(=O)N(C)Cc3cccc(-c4ccncc4)c3)ccc2s1,128.5,.,.,32.9*,.
O=C(Cc1ccccc1)N1CCN(CC2CC=CCC2)CC1 (stereo not drawn),-53.5*,6.4,-25.1,-16.4,1.9
Cc1[nH]c2ccccc2c1CCNCc1cccnc1,-4.6,2.6,1.9,-14.3,-1.1
Cc1cccc(C)c1NC(=O)CN1CCCC1=O,.,.,.,-11.3,.
Cc1ccc(-c2cc(-c3ccc(C)cc3)[n+](-c3ccc(C(=O)O)cc3)c(-c3ccc(C)cc3)c2)cc1,-21.7,1.8,1.7,-8.8,-6.2
COC(=O)C1C=C2c3cccc4[nH]cc(c34)CC2N(C)C1 (stereo not drawn),.,8.9,-1.0,.,-8.2
[O-][n+]1onc2c1CCC1N(O)CCC21O (stereo not drawn),-14.7,0.5,-30.0*,-10.4,-0.5
CNC(=O)c1cccn(Cc2cccc(C(F)(F)F)c2)c1=O,0.7,2.2,-31.9*,9.1,-3.9
c1ccc(C(OCCN2CCN(c3ncccn3)CC2)c2ccccc2)cc1,-116.0*,.,.,-11.7,.
Cc1ccc(CN2Cc3ccc(Br)cc3-n3nncc3C2)cc1,-55.5*,.,.,-11.3,.
CC1(C)C[C@H]2C=C(C=O)[C@]3(C=O)C[C@]3(C)[C@H]2C1,?,1.8,-56.8*,0.0,-3.9
CC(=O)O[C@H]1C(=O)[C@@]2(C)C([C@H](OC(=O)c3ccccc3)[C@]3(O)C[C@H](OC(=O)[C@H](O)[C@@H](NC(=O)Cc4ccccc4)c4ccccc4)C(C)=C1C3(C)C)[C@]1(OC(C)=O)CO[C@@H]1C[C@@H]2O (stereo partly drawn),-50.4*,3.8,8.9,-9.3,3.5
COC(=O)C1=C(c2ccc(F)cc2F)C[C@@H]2CC[C@H]1N2C(=O)NCC1CC1,1.3,-0.8,9.5,9.4,-4.7
COCCNC(=O)c1c(NC(=O)c2ccc(Br)o2)n(Cc2ccccc2)c2nc3ccccc3nc12,-8.8,37.1*,-3.6,2.5,-2.2
CCOc1ccc2nc(NC(=O)c3cccn(Cc4ccccc4)c3=O)sc2c1,.,32.6*,.,-3.3,2.1
Brc1ccc2c(c1)-n1nncc1CN(CC1CCCCC1)C2,?,.,.,-10.8,.
CN1C[C@H](CO)C[C@@H]2c3cccc4[nH]cc(c34)C[C@H]21,-56.2*,1.0,-42.5*,30.5*,-7.5
Cc1ccc(CN2CCCN(Cc3ccc(Cl)cc3)S2(=O)=O)cc1,-18.2,5.5,-18.4,77.1*,8.6
Oc1c(Br)c(Br)c(Br)c(Br)c1Br,-55.3*,3.3,.,-85.1,1.1
CC(C)(C)N1C(=O)NC(=O)/C(=C\c2ccc3c(c2)CCN3CCCCl)C1=O,?,1.3,-32.4*,-15.7,-0.5
Cc1ccc(/C=C2\C(=O)NC(=S)N(c3cccc(F)c3)C2=O)o1,1.1,13.1,-18.8,-4.9,-7.5
CN(C)CCSC1c2ccccc2CSc2ccccc21 (stereo not drawn),-101.6*,.,.,-19.3,.
CCOc1ccc2nc(NC(=O)c3cccn(Cc4ccc(C)cc4)c3=O)sc2c1,.,-2.5,.,-12.4,3.6
